± gives the standard deviation of the averaged measurements.
What was measured:
[1] = tested on: DLD1; assay: cell viability (CellTiter-Glo) relative to plate median (fraction of plate median); higher = more viable cells; conditions: 5 µM; treatment time 24 h; reporter: 7TFP
In short: (§1)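 Library compounds, at a final 5 µM, stayed on reporter cells for 24 h. The cells were colorectal cancer lines stably transduced with lentiviral TCF/Wnt firefly luciferase reporters, seeded in 384-well plates 24 h before dosing. Firefly luciferase or CellTiterGlo luminescence from parallel plates was normalised to the plate median in webcellHTS2 (additive, no log transformation), and two independent replicates were averaged.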

[2] = tested on: HCT116; assay: as above; conditions: 5 µM; treatment time 24 h; reporter: TCF4/Wnt
In short: as §1

[3] = tested on: SW480; assay: as above; conditions: 5 µM; treatment time 24 h; reporter: 7TFP
In short: as §1

[4] = tested on: DLD1; assay: TCF/Wnt firefly luciferase reporter signal relative to plate median (fraction of plate median); higher = higher Wnt reporter signal; conditions: 5 µM; treatment time 24 h; reporter: 7TFP
In short: as §1

[5] = tested on: SW480; assay: as above; conditions: 5 µM; treatment time 24 h; reporter: 7TFP
In short: as §1

CNC(=C[N+](=O)[O-])NCCSCc1ccc(CN(C)C)o1
cell viability [1]: 0.892 ± 0.018
cell viability [2]: 0.983 ± 0.024
cell viability [3]: 0.974 ± 0.011
TCF/Wnt firefly luciferase reporter signal [4]: 0.998 ± 0.017
TCF/Wnt firefly luciferase reporter signal [5]: 0.953 ± 0.016

C[C@H]1COc2c(N3CCN(C)CC3)c(F)cc3c(=O)c(C(=O)O)cn1c23
cell viability [1]: 0.891 ± 0.025
cell viability [2]: 0.966 ± 0.04
cell viability [3]: 0.984 ± 0.023
TCF/Wnt firefly luciferase reporter signal [4]: 0.996 ± 0.049
TCF/Wnt firefly luciferase reporter signal [5]: 1.04 ± 0.093

C=C1CC[C@@H]2[C@](C)(CO)[C@H](O)CC[C@@]2(C)[C@@H]1C/C=C1/C(=O)OC[C@H]1O
cell viability [1]: 1.03 ± 0.021
cell viability [2]: 0.963 ± 0.052
cell viability [3]: 1.02 ± 0.014
TCF/Wnt firefly luciferase reporter signal [4]: 1.06 ± 0.042
TCF/Wnt firefly luciferase reporter signal [5]: 0.987 ± 0.033

COC(=O)Nc1nc2cc([S+]([O-])c3ccccc3)ccc2[nH]1 (stereo not given)
cell viability [1]: 0.921 ± 0.093
cell viability [2]: 0.869 ± 0.054
cell viability [3]: 1.01 ± 0.08
TCF/Wnt firefly luciferase reporter signal [4]: 0.983 ± 0.052
TCF/Wnt firefly luciferase reporter signal [5]: 0.885 ± 0.12

CC(C)c1c(O)c(-c2cc3c(c(C(C)C)c2O)CCC2C(C)(C)CCC[C@]32C)cc2c1CCC1C(C)(C)CCC[C@]21C (stereo not given in full)
cell viability [1]: 1.02 ± 0.083
cell viability [2]: 1.07 ± 0.1
cell viability [3]: 1.02 ± 0.035
TCF/Wnt firefly luciferase reporter signal [4]: 1.26 ± 0.26
TCF/Wnt firefly luciferase reporter signal [5]: 1.09 ± 0.014

CC1(C)CC[C@]2(C)CC[C@]3(C)C(=CC[C@@H]4[C@@]5(C)CC[C@H](O)C(C)(C)[C@@H]5CC[C@]43C)[C@@H]2C1 [beta-AMYRIN]
cell viability [1]: 1.01 ± 0.073
cell viability [2]: 0.962 ± 0.016
cell viability [3]: 0.994 ± 0.093
TCF/Wnt firefly luciferase reporter signal [4]: 0.913 ± 0.016
TCF/Wnt firefly luciferase reporter signal [5]: 0.9235 ± 0.0021

CC1(C)C(=O)CC[C@@]2(C)C1C[C@@H](O)[C@@]1(C)C3=CC(=O)O[C@@H](c4ccoc4)[C@]3(C)CCC21 (stereo not given in full)
cell viability [1]: 0.9595 ± 0.0035
cell viability [2]: 1.06
cell viability [3]: 0.969 ± 0.027
TCF/Wnt firefly luciferase reporter signal [4]: 0.937 ± 0.028
TCF/Wnt firefly luciferase reporter signal [5]: 0.967 ± 0.013

CC(NCCC(c1ccccc1)c1ccccc1)c1ccccc1 (stereo not given)
cell viability [1]: 0.982 ± 0.04
cell viability [2]: 1.02 ± 0.021
cell viability [3]: 1 ± 0.051
TCF/Wnt firefly luciferase reporter signal [4]: 0.9435 ± 0.0035
TCF/Wnt firefly luciferase reporter signal [5]: 0.92 ± 0.015

Cc1cn[nH]c1
cell viability [1]: 0.959 ± 0.021
cell viability [2]: 0.939 ± 0.018
cell viability [3]: 1.01 ± 0.021
TCF/Wnt firefly luciferase reporter signal [4]: 0.768
TCF/Wnt firefly luciferase reporter signal [5]: 0.892 ± 0.11

N[C@@H](C=O)[C@@H](O[C@@H]1O[C@H](C(=O)O)[C@@H](O)[C@H](O)[C@H]1O)[C@@H](O)[C@H](O)CO
cell viability [1]: 1.02
cell viability [2]: 1.14 ± 0.22
cell viability [3]: 1 ± 0.054
TCF/Wnt firefly luciferase reporter signal [4]: 0.939 ± 0.029
TCF/Wnt firefly luciferase reporter signal [5]: 1 ± 0.078

CC(=O)Oc1c(C)cccc1C(=O)O
cell viability [1]: 0.9705 ± 0.0064
cell viability [2]: 0.966 ± 0.039
cell viability [3]: 1.02 ± 0.063
TCF/Wnt firefly luciferase reporter signal [4]: 0.884 ± 0.13
TCF/Wnt firefly luciferase reporter signal [5]: 0.979 ± 0.087

O=c1c(O)c(-c2ccc(O)c(O)c2)oc2cc(O)ccc12
cell viability [1]: 0.989 ± 0.073
cell viability [2]: 0.948 ± 0.028
cell viability [3]: 0.969 ± 0.019
TCF/Wnt firefly luciferase reporter signal [4]: 1.01 ± 0.097
TCF/Wnt firefly luciferase reporter signal [5]: 0.923 ± 0.11

C[C@]12CC[C@@H]3c4ccc(O)cc4CC[C@H]3[C@@H]1CC[C@@H]2O
cell viability [1]: 0.914 ± 0.11
cell viability [2]: 1.01 ± 0.098
cell viability [3]: 0.949 ± 0.024
TCF/Wnt firefly luciferase reporter signal [4]: 1.07 ± 0.092
TCF/Wnt firefly luciferase reporter signal [5]: 1.02 ± 0.021

OCc1ccccc1O
cell viability [1]: 1.11 ± 0.14
cell viability [2]: 1.19 ± 0.035
cell viability [3]: 1.14 ± 0.05
TCF/Wnt firefly luciferase reporter signal [4]: 1.06 ± 0.12
TCF/Wnt firefly luciferase reporter signal [5]: 0.866 ± 0.042

CC(C)=CCc1c(O)cc2occ(-c3ccc4c(c3)OCO4)c(=O)c2c1O
cell viability [1]: 1 ± 0.12
cell viability [2]: 1.05 ± 0.071
cell viability [3]: 0.972 ± 0.018
TCF/Wnt firefly luciferase reporter signal [4]: 1.02 ± 0.1
TCF/Wnt firefly luciferase reporter signal [5]: 0.902 ± 0.45
